Data: paper PMC7862700, “An all-to-all approach to the identification of sequence-specific readers for epigenetic DNA modifications on cytosine”

Columns and labels:
Test in all cases: DAPPL (digital affinity profiling via proximity ligation, sequencing); 10 mM Tris-HCl pH 7.5, 50 mM NaCl, 1 mM DTT, 4% glycerol, room temperature, 30 min; GST-TFs on glutathione beads, 16-mer random dsDNA library, 0.1% formaldehyde crosslink after washing; high values mean tight binding
FLI1 = biological target: T1, FLI1 (Homo sapiens, UniProt Q01543 1-452); details: protein: recombinant; tags: N-terminal GST; dsDNA, one strand shown
T1 sequence: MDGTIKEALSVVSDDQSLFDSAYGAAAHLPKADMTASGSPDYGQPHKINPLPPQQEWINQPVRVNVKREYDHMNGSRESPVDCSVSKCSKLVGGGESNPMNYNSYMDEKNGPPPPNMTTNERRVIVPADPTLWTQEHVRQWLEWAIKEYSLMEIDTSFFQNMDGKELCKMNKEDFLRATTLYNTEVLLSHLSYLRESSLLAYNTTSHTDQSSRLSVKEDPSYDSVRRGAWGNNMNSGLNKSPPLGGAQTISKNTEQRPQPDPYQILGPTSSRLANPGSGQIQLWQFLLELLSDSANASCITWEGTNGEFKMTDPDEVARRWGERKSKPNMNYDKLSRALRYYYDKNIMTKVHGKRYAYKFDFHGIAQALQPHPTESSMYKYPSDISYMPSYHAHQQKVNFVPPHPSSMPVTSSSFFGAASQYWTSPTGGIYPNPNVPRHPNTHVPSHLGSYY
In short: (§1)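 GST fusions of human transcription factors were expressed in yeast and captured with glutathione beads. Once given DNA barcodes and pooled alongside a tag-only sample, they were incubated for 30 min at room temperature with 200 nmole of a random double-stranded 16-mer DNA library in Tris/NaCl/DTT/glycerol buffer, then washed, crosslinked (0.1% formaldehyde), proximity-ligated, PCR-amplified and sequenced on an Illumina NextSeq500. The binding signal of each hexamer is its read frequency for a factor divided by its frequency for the tag-only sample.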

ELK1 = biological target: T2, ELK1 (Homo sapiens, UniProt P19419 1-428); details: protein: recombinant; tags: N-terminal GST; dsDNA, one strand shown
T2 sequence: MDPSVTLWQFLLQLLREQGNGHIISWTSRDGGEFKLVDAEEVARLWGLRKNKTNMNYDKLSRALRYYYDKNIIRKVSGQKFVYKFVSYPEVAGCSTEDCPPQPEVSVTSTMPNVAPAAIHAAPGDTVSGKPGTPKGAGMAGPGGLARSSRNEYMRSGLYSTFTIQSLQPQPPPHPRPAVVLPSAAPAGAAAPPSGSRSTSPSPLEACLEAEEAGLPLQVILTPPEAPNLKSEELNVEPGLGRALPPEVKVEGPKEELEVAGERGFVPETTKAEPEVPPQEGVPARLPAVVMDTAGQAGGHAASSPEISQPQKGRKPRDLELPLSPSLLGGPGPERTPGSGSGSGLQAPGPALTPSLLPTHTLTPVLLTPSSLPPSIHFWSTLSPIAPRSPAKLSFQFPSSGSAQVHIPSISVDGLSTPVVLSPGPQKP
In short: as §1

GABPA = biological target: T3, GABPA (Homo sapiens, UniProt Q06546 1-454); details: protein: recombinant; tags: N-terminal GST; dsDNA, one strand shown
T3 sequence: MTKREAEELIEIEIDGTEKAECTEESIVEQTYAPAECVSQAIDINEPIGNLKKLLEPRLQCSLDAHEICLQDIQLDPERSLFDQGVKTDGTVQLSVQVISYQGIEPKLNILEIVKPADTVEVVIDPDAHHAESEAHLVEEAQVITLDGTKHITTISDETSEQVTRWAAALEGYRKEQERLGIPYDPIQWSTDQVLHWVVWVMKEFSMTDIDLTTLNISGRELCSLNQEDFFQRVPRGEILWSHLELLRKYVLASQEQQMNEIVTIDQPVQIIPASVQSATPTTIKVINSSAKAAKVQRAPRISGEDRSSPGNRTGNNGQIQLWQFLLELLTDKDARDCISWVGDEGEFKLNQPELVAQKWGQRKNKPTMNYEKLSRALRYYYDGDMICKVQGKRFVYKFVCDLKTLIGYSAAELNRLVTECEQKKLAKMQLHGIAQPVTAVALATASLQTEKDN
In short: as §1

ERG = biological target: T4, ERG (Homo sapiens, UniProt P11308 1-479); details: protein: recombinant; tags: N-terminal GST; dsDNA, one strand shown
T4 sequence: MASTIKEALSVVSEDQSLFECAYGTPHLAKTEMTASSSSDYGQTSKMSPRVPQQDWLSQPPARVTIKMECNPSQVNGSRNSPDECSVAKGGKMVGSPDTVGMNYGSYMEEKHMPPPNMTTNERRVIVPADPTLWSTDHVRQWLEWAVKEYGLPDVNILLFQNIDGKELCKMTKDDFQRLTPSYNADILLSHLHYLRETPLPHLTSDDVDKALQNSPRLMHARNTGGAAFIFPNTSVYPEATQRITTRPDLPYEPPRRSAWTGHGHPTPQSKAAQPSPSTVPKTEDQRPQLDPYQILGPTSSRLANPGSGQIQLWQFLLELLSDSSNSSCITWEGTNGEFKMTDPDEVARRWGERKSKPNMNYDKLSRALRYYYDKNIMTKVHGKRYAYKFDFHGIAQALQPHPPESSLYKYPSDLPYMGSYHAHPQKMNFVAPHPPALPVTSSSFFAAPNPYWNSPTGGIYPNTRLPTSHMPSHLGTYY
In short: as §1

ELF1 = ELF1 (Homo sapiens, UniProt P32519 1-619); details: protein: recombinant; tags: N-terminal GST; dsDNA, one strand shown
Chain of ELF1 (P32519 whole entry): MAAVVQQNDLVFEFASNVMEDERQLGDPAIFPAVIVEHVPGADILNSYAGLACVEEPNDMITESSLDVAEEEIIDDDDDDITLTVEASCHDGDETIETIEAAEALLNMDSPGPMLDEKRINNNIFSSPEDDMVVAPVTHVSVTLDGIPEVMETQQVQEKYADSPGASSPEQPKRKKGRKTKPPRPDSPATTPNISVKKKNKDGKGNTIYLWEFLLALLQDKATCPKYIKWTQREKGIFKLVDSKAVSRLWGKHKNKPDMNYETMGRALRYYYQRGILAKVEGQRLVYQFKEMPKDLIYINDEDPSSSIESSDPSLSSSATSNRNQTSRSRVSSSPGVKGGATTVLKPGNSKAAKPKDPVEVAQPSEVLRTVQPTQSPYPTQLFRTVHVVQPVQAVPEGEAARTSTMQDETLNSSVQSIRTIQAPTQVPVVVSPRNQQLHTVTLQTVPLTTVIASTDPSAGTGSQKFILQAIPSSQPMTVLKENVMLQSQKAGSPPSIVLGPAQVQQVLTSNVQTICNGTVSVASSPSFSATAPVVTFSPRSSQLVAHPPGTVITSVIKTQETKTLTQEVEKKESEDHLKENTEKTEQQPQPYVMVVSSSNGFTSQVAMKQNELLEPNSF
In short: as §1

EHF = biological target: T5, EHF (Homo sapiens, UniProt Q9NZC4 1-300); details: protein: recombinant; tags: N-terminal GST; dsDNA, one strand shown
T5 sequence: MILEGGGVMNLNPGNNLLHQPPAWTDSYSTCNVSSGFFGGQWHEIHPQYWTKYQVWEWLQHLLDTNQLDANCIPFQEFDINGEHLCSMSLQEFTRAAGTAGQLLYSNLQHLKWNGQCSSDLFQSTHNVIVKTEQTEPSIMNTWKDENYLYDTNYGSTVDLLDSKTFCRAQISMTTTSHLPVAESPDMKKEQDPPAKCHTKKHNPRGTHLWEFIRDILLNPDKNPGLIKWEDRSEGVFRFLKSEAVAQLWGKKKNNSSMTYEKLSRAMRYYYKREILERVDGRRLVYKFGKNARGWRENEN
In short: as §1

SPI1 = SPI1 (Homo sapiens, UniProt P17947 1-270); details: protein: recombinant; tags: N-terminal GST; dsDNA, one strand shown
In short: as §1

SPIB = SPIB (Homo sapiens, UniProt Q01892 1-262); details: protein: recombinant; tags: N-terminal GST; dsDNA, one strand shown
Chain of SPIB (Q01892 whole entry): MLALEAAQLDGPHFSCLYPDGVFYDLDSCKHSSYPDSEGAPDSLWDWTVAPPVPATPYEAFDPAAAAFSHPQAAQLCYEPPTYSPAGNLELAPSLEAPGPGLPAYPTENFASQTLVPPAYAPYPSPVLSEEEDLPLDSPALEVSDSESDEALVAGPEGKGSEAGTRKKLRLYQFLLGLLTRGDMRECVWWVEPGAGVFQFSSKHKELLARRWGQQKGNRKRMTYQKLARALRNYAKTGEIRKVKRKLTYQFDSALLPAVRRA
In short: as §1

ELK3 = biological target: T6, ELK3 (Homo sapiens, UniProt P41970 1-407); details: protein: recombinant; tags: N-terminal GST; dsDNA, one strand shown
T6 sequence: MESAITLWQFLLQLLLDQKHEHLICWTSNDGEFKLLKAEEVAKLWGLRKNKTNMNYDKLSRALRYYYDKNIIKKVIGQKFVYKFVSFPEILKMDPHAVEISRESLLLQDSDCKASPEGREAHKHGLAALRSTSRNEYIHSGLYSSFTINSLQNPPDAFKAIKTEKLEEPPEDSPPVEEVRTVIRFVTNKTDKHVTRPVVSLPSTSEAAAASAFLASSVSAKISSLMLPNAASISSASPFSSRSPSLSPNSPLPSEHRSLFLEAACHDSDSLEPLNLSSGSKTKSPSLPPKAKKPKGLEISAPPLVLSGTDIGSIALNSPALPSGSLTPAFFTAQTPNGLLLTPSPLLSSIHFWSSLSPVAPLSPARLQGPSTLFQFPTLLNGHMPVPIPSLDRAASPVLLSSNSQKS
In short: as §1

FEV = biological target: T7, FEV (Homo sapiens, UniProt Q99581 1-238); details: protein: recombinant; tags: N-terminal GST; dsDNA, one strand shown
T7 sequence: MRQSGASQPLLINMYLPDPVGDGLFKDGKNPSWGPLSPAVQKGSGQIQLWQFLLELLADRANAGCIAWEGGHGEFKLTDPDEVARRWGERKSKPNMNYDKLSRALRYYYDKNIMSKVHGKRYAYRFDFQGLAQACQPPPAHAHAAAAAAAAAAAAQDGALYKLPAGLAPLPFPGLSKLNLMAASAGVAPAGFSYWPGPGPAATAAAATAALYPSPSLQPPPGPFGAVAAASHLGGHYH
In short: as §1

ETV5 = ETV5 (Homo sapiens, UniProt P41161 1-510); details: protein: recombinant; tags: N-terminal GST; dsDNA, one strand shown
Chain of ETV5 (P41161 whole entry): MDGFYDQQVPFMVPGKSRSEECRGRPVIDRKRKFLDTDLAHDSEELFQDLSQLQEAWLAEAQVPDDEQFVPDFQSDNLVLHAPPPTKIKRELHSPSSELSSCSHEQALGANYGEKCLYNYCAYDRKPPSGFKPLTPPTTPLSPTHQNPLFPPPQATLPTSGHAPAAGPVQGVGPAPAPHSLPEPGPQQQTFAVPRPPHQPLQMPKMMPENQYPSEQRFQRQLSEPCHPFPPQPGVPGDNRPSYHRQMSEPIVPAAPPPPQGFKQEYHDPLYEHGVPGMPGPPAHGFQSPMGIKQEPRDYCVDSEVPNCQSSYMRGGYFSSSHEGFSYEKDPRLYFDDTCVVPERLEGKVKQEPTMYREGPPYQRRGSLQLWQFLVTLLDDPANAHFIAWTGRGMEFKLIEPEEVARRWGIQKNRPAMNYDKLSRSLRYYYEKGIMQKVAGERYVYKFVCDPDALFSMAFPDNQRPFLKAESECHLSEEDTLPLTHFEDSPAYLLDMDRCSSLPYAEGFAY
In short: as §1

HSF1 = HSF1 (Homo sapiens, UniProt Q00613 1-529); details: protein: recombinant; tags: N-terminal GST; chain copies: 3; dsDNA, one strand shown
Chain of HSF1 (Q00613 whole entry): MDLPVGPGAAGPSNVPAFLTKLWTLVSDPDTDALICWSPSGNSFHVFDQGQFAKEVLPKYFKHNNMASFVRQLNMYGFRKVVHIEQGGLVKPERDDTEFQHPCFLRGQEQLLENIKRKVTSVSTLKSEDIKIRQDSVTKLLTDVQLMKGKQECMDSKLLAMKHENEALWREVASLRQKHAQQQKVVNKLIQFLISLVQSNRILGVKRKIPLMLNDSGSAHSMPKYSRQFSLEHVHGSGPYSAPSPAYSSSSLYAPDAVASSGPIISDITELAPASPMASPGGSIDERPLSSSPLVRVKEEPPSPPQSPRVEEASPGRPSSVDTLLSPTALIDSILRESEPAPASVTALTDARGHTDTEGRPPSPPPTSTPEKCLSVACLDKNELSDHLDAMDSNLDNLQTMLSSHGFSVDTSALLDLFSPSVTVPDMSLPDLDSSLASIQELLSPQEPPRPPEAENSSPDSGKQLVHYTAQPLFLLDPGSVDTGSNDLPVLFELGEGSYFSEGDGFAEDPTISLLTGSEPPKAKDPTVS
In short: as §1

SPIC = biological target: T8, SPIC (Homo sapiens, UniProt Q8N5J4 1-248); details: protein: recombinant; tags: N-terminal GST; dsDNA, one strand shown
T8 sequence: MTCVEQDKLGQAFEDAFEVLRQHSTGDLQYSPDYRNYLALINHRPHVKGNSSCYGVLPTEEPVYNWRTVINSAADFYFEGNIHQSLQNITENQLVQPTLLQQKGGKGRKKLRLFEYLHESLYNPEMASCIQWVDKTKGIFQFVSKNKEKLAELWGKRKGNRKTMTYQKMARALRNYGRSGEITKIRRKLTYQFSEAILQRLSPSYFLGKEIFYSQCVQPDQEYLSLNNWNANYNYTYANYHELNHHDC
In short: as §1

ELF4 = ELF4 (Homo sapiens, UniProt Q99607 1-663); details: protein: recombinant; tags: N-terminal GST; dsDNA, one strand shown
Chain of ELF4 (Q99607 whole entry): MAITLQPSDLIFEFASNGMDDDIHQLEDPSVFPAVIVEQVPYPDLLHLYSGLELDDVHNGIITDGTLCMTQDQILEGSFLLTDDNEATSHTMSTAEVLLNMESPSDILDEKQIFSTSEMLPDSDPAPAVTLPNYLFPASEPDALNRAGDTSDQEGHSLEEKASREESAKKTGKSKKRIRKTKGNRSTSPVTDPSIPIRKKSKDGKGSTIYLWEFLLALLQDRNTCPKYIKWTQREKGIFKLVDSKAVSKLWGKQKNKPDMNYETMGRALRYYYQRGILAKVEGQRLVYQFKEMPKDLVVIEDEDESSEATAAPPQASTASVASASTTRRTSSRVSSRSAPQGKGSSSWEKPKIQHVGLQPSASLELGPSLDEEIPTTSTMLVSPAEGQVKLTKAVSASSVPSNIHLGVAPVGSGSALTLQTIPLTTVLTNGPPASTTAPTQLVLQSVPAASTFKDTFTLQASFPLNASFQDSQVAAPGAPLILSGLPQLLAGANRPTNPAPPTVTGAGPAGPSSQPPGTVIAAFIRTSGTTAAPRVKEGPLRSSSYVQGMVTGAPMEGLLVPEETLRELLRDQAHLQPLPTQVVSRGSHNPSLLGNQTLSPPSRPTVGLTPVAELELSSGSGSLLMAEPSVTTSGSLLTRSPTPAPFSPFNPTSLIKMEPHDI
In short: as §1

ELK4 = biological target: T9, ELK4 (Homo sapiens, UniProt P28324-2 1-405); details: protein: recombinant; tags: N-terminal GST; dsDNA, one strand shown
T9 sequence: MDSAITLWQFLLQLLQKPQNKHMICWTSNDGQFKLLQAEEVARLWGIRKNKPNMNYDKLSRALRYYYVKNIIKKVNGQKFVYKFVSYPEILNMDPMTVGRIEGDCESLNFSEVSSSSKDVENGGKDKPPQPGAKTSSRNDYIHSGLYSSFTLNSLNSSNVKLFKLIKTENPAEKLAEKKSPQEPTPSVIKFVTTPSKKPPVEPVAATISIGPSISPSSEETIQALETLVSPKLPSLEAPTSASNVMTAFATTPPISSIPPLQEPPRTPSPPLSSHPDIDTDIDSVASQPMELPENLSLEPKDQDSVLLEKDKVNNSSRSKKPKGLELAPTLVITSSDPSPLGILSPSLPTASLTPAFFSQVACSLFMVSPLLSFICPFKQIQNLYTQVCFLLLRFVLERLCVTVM
In short: as §1

ETV2 = biological target: T10, ETV2 (Homo sapiens, UniProt O00321 1-342); details: protein: recombinant; tags: N-terminal GST; dsDNA, one strand shown
T10 sequence: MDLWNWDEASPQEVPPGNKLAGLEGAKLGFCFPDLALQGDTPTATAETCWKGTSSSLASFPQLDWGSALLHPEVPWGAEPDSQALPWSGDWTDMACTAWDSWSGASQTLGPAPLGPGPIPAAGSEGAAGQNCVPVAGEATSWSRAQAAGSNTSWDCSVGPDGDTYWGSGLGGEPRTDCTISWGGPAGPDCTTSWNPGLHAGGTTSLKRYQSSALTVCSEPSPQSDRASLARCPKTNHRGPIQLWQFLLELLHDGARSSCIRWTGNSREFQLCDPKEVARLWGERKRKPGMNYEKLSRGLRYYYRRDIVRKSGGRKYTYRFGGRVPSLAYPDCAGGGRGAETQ
In short: as §1

ELF3 = biological target: T11, ELF3 (Homo sapiens, UniProt P78545 1-371); details: protein: recombinant; tags: N-terminal GST; dsDNA, one strand shown
T11 sequence: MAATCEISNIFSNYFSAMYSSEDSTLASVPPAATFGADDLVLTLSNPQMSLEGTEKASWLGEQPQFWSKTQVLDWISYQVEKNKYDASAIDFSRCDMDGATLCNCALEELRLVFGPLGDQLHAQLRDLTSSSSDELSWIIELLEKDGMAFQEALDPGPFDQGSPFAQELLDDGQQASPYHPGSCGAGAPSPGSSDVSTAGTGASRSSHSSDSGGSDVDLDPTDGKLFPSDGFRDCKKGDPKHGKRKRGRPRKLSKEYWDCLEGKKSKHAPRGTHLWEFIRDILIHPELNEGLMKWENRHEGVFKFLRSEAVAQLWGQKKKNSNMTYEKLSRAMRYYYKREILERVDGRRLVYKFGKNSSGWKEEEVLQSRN
In short: as §1

CRX = CRX (Homo sapiens, UniProt O43186 1-299); details: protein: recombinant; tags: N-terminal GST; dsDNA, one strand shown
Chain of CRX (O43186 whole entry): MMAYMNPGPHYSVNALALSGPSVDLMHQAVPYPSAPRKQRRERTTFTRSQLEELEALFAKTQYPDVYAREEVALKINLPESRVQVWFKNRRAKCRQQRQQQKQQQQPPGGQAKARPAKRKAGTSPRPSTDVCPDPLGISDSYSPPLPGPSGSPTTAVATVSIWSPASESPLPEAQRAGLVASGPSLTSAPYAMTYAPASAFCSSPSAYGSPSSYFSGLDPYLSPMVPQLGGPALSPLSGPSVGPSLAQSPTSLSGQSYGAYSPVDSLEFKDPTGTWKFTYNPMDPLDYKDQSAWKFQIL
In short: as §1

ETV1 = ETV1 (Homo sapiens, UniProt P50549 1-477); details: protein: recombinant; tags: N-terminal GST; dsDNA, one strand shown
Chain of ETV1 (P50549 whole entry): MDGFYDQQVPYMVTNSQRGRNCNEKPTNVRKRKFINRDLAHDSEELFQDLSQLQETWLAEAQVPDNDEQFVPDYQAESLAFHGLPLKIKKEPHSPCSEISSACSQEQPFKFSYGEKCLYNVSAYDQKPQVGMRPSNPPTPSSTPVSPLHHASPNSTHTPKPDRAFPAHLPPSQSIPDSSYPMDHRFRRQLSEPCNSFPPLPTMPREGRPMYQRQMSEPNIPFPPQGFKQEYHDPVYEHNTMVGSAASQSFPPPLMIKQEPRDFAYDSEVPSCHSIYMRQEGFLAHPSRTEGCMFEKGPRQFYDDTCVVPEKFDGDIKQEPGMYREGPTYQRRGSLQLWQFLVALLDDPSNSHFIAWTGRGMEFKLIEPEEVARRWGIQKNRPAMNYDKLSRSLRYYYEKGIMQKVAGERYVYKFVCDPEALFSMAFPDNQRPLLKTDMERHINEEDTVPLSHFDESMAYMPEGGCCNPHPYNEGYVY
In short: as §1

ATCCGA
binding signal (FLI1): 1.1 fold enrichment (6-mer frequency, TF over GST control)
binding signal (ELK1): 1.17 fold enrichment (6-mer frequency, TF over GST control)
binding signal (GABPA): 1.2 fold enrichment (6-mer frequency, TF over GST control)
binding signal (ERG): 1.31 fold enrichment (6-mer frequency, TF over GST control)
binding signal (ELF1): 1.15 fold enrichment (6-mer frequency, TF over GST control)
binding signal (EHF): 1.17 fold enrichment (6-mer frequency, TF over GST control)
binding signal (SPI1): 1.08 fold enrichment (6-mer frequency, TF over GST control)
binding signal (SPIB): 1.32 fold enrichment (6-mer frequency, TF over GST control)
binding signal (ELK3): 1.32 fold enrichment (6-mer frequency, TF over GST control)
binding signal (FEV): 1.29 fold enrichment (6-mer frequency, TF over GST control)
binding signal (ETV5): 1.2 fold enrichment (6-mer frequency, TF over GST control)
binding signal (HSF1): 1.56 fold enrichment (6-mer frequency, TF over GST control)
binding signal (SPIC): 1.31 fold enrichment (6-mer frequency, TF over GST control)
binding signal (ELF4): 1.13 fold enrichment (6-mer frequency, TF over GST control)
binding signal (ELK4): 1.18 fold enrichment (6-mer frequency, TF over GST control)
binding signal (ETV2): 1.24 fold enrichment (6-mer frequency, TF over GST control)
binding signal (ELF3): 1.09 fold enrichment (6-mer frequency, TF over GST control)
binding signal (CRX): 2.02 fold enrichment (6-mer frequency, TF over GST control)
binding signal (ETV1): 1.17 fold enrichment (6-mer frequency, TF over GST control)
